Results on eleven compounds are retold here after the supplement of paper PMC6089552.

This assay deals with A673/TR/shEF. As to the kind of experiment: cell viability (LOESS-normalised, relative to median of negative controls) (log2 ratio); higher = more viable cells (less compound effect), active = hit call of the paper (over 3 MAD below the median). The note with it: treatment time: 72 h. In a few lines:
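A673/TR/shEF Ewing sarcoma cells (1,500 per well, 384-well plates) were grown with or without doxycycline to induce EWS-FLI1 shRNA knockdown, starting 24 h before compounds. Library compounds at two or more concentrations, with DMSO controls, were added for three days. Cell viability was read by CellTiter-Glo luminescence on an Envision reader, then LOESS-corrected per plate, divided by the median of negative controls and log2-transformed. Hits were wells at least three median absolute deviations from the median of all screened wells.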

Setting [1] is: 0.25 µM, library screen: screen1, EWS-FLI1 expression: high (no doxycycline).
The mark [2] stands for this setting: 0.25 µM, library screen: screen1, EWS-FLI1 expression: low (doxycycline-induced shRNA knockdown).
Setting [3] is: 0.25 µM, library screen: screen2, EWS-FLI1 expression: high (no doxycycline).
Setting [4] is: 0.25 µM, library screen: screen2, EWS-FLI1 expression: low (doxycycline-induced shRNA knockdown).
The mark [5] stands for this setting: 2.5 µM, library screen: screen1, EWS-FLI1 expression: high (no doxycycline).
[6] abbreviates: 2.5 µM, library screen: screen1, EWS-FLI1 expression: low (doxycycline-induced shRNA knockdown).
[7] abbreviates: 2.5 µM, library screen: screen2, EWS-FLI1 expression: high (no doxycycline).
The mark [8] stands for this setting: 2.5 µM, library screen: screen2, EWS-FLI1 expression: low (doxycycline-induced shRNA knockdown).
[9] abbreviates: 0.103 µM, library screen: screen3, EWS-FLI1 expression: high (no doxycycline).
[10] abbreviates: 0.103 µM, library screen: screen3, EWS-FLI1 expression: low (doxycycline-induced shRNA knockdown).
Setting [11] is: 0.308 µM, library screen: screen3, EWS-FLI1 expression: high (no doxycycline).
[12] abbreviates: 0.308 µM, library screen: screen3, EWS-FLI1 expression: low (doxycycline-induced shRNA knockdown).
Setting [13] is: 0.926 µM, library screen: screen3, EWS-FLI1 expression: high (no doxycycline).
The mark [14] stands for this setting: 0.926 µM, library screen: screen3, EWS-FLI1 expression: low (doxycycline-induced shRNA knockdown).
Setting [15] is: 2.8 µM, library screen: screen3, EWS-FLI1 expression: high (no doxycycline).
Setting [16] is: 2.8 µM, library screen: screen3, EWS-FLI1 expression: low (doxycycline-induced shRNA knockdown).
Where [17] appears, read: 8.3 µM, library screen: screen3, EWS-FLI1 expression: high (no doxycycline).
Setting [18] is: 8.3 µM, library screen: screen3, EWS-FLI1 expression: low (doxycycline-induced shRNA knockdown).
Setting [19] is: 25 µM, library screen: screen3, EWS-FLI1 expression: high (no doxycycline).
Where [20] appears, read: 25 µM, library screen: screen3, EWS-FLI1 expression: low (doxycycline-induced shRNA knockdown).

Structures are written as SMILES. Out of some 3,200 compounds screened, about 300 (9.4%) showed activity. The sample as a whole holds a higher share of actives than the screen did. A number with no mark means an inactive call.

For the compound `NC(=O)c1ncn([C@@H]2O[C@H](CO)[C@@H](O)[C@H]2O)c1O`, the “cell viability (log2)” value was 0.115 under setting [1]; 0.116 under setting [2]; 0.21 under setting [3]; 0.141 under setting [4]; 0.0737 under setting [5]; 0.176 under setting [6]. Also, the “cell viability (log2)” value by setting is: under setting [7], 0.0545; under setting [8], 0.0404.
For `NC(=O)c1ncn([C@@H]2O[C@H](CO)[C@@H](O)[C@H]2O)c1N`, the “cell viability (log2)” value under setting [9] is 0.135; the “cell viability (log2)” value under setting [10] is 0.0617; the “cell viability (log2)” value under setting [11] was 0.0707; the “cell viability (log2)” value under setting [12] was 0.0876; the “cell viability (log2)” value under setting [13] was 0.088; the “cell viability (log2)” value under setting [14] is 0.0588. Moreover, the “cell viability (log2)” value is 0.1 under setting [15]; 0.0775 under setting [16]; 0.0463 under setting [17]; 0.126 under setting [18]; 0.13 under setting [19]; 0.087 under setting [20].
For `Nc1ccn([C@@H]2O[C@H](CO)[C@@H](O)C2(F)F)c(=O)n1`, the “cell viability (log2)” value by setting is: under setting [9], -1.19 (active); under setting [10], -0.155 (active); under setting [11], -1.43 (active); under setting [12], -0.392 (active); under setting [13], -1.81 (active); under setting [14], -0.473 (active). Besides, the “cell viability (log2)” value by setting is: under setting [15], -1.98 (active); under setting [16], -0.588 (active); under setting [17], -2.08 (active); under setting [18], -0.562 (active); under setting [19], -2.16 (active); under setting [20], -0.572 (active).
As for `Nc1ncn([C@@H]2O[C@H](CO)[C@@H](O)[C@H]2O)c(=O)n1`, the “cell viability (log2)” value was 0.00187 (0.025 µM, library screen: screen2, EWS-FLI1 expression: high (no doxycycline)); 0.0749 (0.025 µM, library screen: screen2, EWS-FLI1 expression: low (doxycycline-induced shRNA knockdown)); 0.0677 under setting [1]; 0.0883 under setting [2]; 0.0549 under setting [3]; 0.0892 under setting [4]. The “cell viability (log2)” value under setting [5] was 0.046; the “cell viability (log2)” value under setting [6] was 0.161; the “cell viability (log2)” value under setting [7] is 0.0659; the “cell viability (log2)” value under setting [8] is 0.0803; the “cell viability (log2)” value (25 µM, library screen: screen2, EWS-FLI1 expression: high (no doxycycline)) is -0.117 (active); the “cell viability (log2)” value (25 µM, library screen: screen2, EWS-FLI1 expression: low (doxycycline-induced shRNA knockdown)) was -0.00278.
Consider `NC(=O)c1ncn([C@@H]2O[C@H](CO)[C@@H](O)[C@H]2O)n1`, for which the “cell viability (log2)” value reads like this: under setting [9], 0.0479; under setting [10], -0.00301; under setting [1], 0.0242; under setting [2], -0.0375; under setting [3], 0.0942; under setting [4], 0.138. In addition, the “cell viability (log2)” value is, setting by setting: under setting [11], 0.00539; under setting [12], 0.013; under setting [13], 0.012; under setting [14], 0.0638; under setting [5], 0.0898; under setting [6], -0.0568. The “cell viability (log2)” value is 0.148 under setting [7]; 0.053 under setting [8]; -0.0142 under setting [15]; -0.0276 under setting [16]; 0.0371 under setting [17]; 0.0291 under setting [18]. In addition, the “cell viability (log2)” value was 0.13 under setting [19] and 0.0392 under setting [20].
As to `Nc1ccn([C@@H]2O[C@H](CO)[C@@H](O)[C@@H]2O)c(=O)n1`, the “cell viability (log2)” value was -0.206 (active) under setting [9]; -0.0158 under setting [10]; 0.0194 under setting [1]; 0.174 under setting [2]; -0.179 (active) under setting [3]; 0.162 under setting [4]. The “cell viability (log2)” value under setting [11] is -0.0966; the “cell viability (log2)” value under setting [12] is 0.00929; the “cell viability (log2)” value under setting [13] is -0.377 (active); the “cell viability (log2)” value under setting [14] was -0.00593; the “cell viability (log2)” value under setting [5] is -0.85 (active); the “cell viability (log2)” value under setting [6] is 0.0115. In addition, the “cell viability (log2)” value reads like this: under setting [7], -1.17 (active); under setting [8], -0.0511; under setting [15], -0.966 (active); under setting [16], -0.023; under setting [17], -1.5 (active); under setting [18], -0.184 (active). The “cell viability (log2)” value is -2.24 (active) under setting [19] and -0.544 (active) under setting [20].
For `N=c1ccn2c(n1)O[C@H]1[C@H](O)[C@@H](CO)O[C@H]12`, the “cell viability (log2)” value was -0.254 (active) under setting [1]; 0.0178 under setting [2]; -0.122 (active) under setting [3]; 0.0732 under setting [4]; -1.03 (active) under setting [5]; -0.19 (active) under setting [6]. In addition, the “cell viability (log2)” value reads like this: under setting [7], -0.641 (active); under setting [8], 0.0215.
Turning to `C[N+](C)(C)CCOP(=O)([O-])OP(=O)(O)OC[C@H]1O[C@@H](n2ccc(N)nc2=O)[C@H](O)[C@@H]1O`, the “cell viability (log2)” value under setting [3] was 0.0983, the “cell viability (log2)” value under setting [4] was 0.0319, the “cell viability (log2)” value under setting [7] was 0.095 and the “cell viability (log2)” value under setting [8] is 0.0926.
Take `Nc1ccn([C@@H]2CS[C@H](CO)O2)c(=O)n1`: the “cell viability (log2)” value by setting is: under setting [9], 0.125; under setting [10], 0.0191; under setting [11], 0.0768; under setting [12], 0.0559; under setting [13], 0.0245; under setting [14], 0.0926. For the same compound, the “cell viability (log2)” value reads like this: under setting [15], 0.132; under setting [16], 0.0391; under setting [17], 0.0536; under setting [18], 0.0703; under setting [19], 0.101; under setting [20], 0.0951.
On to `Nc1ccn([C@@H]2O[C@H](CO)[C@@H](O)[C@H]2O)c(=O)n1`, for which the “cell viability (log2)” value reads like this: under setting [1], 0.138; under setting [2], 0.019; under setting [5], 0.237; under setting [6], 0.0416.
With `Nc1ccn([C@H]2CC[C@@H](CO)O2)c(=O)n1`, the “cell viability (log2)” value was 0.122 under setting [9]; 0.0536 under setting [10]; 0.188 under setting [3]; 0.111 under setting [4]; 0.116 under setting [11]; 0.0808 under setting [12]. For the same compound, the “cell viability (log2)” value was 0.123 under setting [13]; 0.139 under setting [14]; 0.0418 under setting [7]; 0.107 under setting [8]; 0.148 under setting [15]; 0.0816 under setting [16]. In addition, the “cell viability (log2)” value is, setting by setting: under setting [17], 0.0629; under setting [18], 0.0663; under setting [19], 0.132; under setting [20], 0.176.
